Experimental findings from PubChem BioAssay AID1259422 (The Scripps Research Institute Molecular Screening Center, 2018) are described below.

The campaign covered roughly 640,000 compounds. About 9,300 (1.5%) were called active. The entries come from a sample that favours actives as a whole. Values without a mark were called inactive. Rule as the data show it: active = inhibition above about 32%; inactive = the rest.

The experiment is described as follows: TEAD-YAP interaction inhibition, primary screen, TEAD-YAP interaction inhibitor project, luminescence, HEK-TIYL cells (AID 1259422).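 Also: 0% = median of test compound wells and 100% = reference inhibitor wells.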 To be noted: TEAD-Gal4/YAP UAS-luciferase luminescence, at 9.12 µM, active compounds read high.
For `CCOc1cc(/C=C2\SC(=S)NC2=O)cc(Br)c1OC`, the inhibition (in general, the change of the read-out against control, counted positive when it falls) was -5.88%.
Turning to `O=[N+]([O-])c1ccc(OCc2nnc(SCCN3CCOCC3)n2-c2ccccc2)cc1`, the inhibition is 3.41%.
As for `Cc1nc(C)c(-c2csc(Nc3ccc(Br)cc3)n2)s1`, the inhibition is 52.5% (active).
Then `Cc1ncc(-c2ccncn2)c(-c2ccc(C(F)(F)F)nc2)n1`, with 6.09%.
Regarding `N#Cc1c(-c2ccc(F)cc2)cc(C2CC2)nc1SCCN1C(=O)c2ccccc2C1=O`, the inhibition was 7.65%.
As for `CCOC(=O)c1sc2nc(C)nc(OCc3ccccc3C)c2c1C`, the inhibition was -7.17%.
Consider `COc1ccc(NC(=O)C(C)Oc2cc(C)cc(C)c2)cc1` (stereo unspecified), for which the inhibition was 15.9%.
On to `CCCOCc1c[nH]c(=O)[nH]c1=O`, for which the inhibition was -4.81%.
On to `O=c1c(Cl)c(Cl)cnn1-c1nc2ccccc2[nH]1`, for which the inhibition was 56.5% (active).
On to `Cc1cccc(C(=O)Nc2ncc3c(n2)CC(C)(C)CC3=O)c1`, for which the inhibition is -0.47%.
Turning to `Cc1cc(C(=O)COC(=O)C2CC2)c(C)n1-c1ccc(F)cc1`, the inhibition is 39% (active).
As for `CCOc1ccc(Cc2c(Cl)nc(SC)nc2N(CC)CC)cc1`, the inhibition was 2.33%.
With `CC1Nc2c(c(=O)oc3ccccc23)NC1=O` (stereo unspecified), the inhibition is -13.4%.
For the compound `CCC(=O)Nc1ccc(NC(=O)COc2ccc(Br)cc2)cc1C`, the inhibition is 0.24%.
`O=C(CCCn1c(=S)[nH]c2ccccc2c1=O)NCc1cccc(Cl)c1`: the inhibition is 3.21%.
In the case of `CCN1/C(=C/c2ccc3cc(C)ccc3[n+]2CC)Sc2ccc(OC)cc21`, the inhibition was 83.3% (active).
`CCn1c(=O)cc(SCC(=O)Nc2cccc([N+](=O)[O-])c2C)c2ccccc21`: the inhibition was -12.2%.
For the compound `Cc1cc(N2CCOCC2)nc(SCC(=O)N2CCCC2)n1`, the inhibition was 5.97%.
Then `O=C1CCC(=O)N1c1ccc(-c2nc3scc(-c4cccs4)c3c(=O)o2)cc1`, with -7.68%.
`O=C(c1cc(-c2cccs2)on1)N1CCCC1`: the inhibition was -49.2%.
On to `CC(C)[C@@H](Cn1nnc2ccccc21)NC(=O)c1ccc(N2CCCCS2(=O)=O)cc1`, for which the inhibition was -3.11%.
Consider `O=S(=O)(O)CCC[n+]1ccc(/C=C/c2c[nH]c3ccccc23)cc1`, for which the inhibition was 3.32%.
For `COCCOC(=O)c1c(C)oc2ccc(NS(=O)(=O)c3ccc(Cl)cc3)cc12`, the inhibition was -2.27%.
For the compound `N#CCOc1ccc2c(=O)c(Oc3ccc4ccccc4c3)coc2c1`, the inhibition is 5.86%.
On to `COC(=O)C1=C(C)OC(N)=C(C#N)C1c1ccc(OCc2ccccc2)cc1` (stereo unspecified), for which the inhibition is -17.6%.
Turning to `O=C(CSc1cccc2cccnc12)N/N=C/c1cccnc1`, the inhibition was 46.5% (active).
`N#C/C(=C\c1cn(-c2ccccc2)nc1-c1ccc(Cl)cc1)C(N)=O`: the inhibition is 2.99%.
For the compound `Nc1nc(SCC(=O)Nc2ccc3c(c2)C(=O)c2ccccc2C3=O)n[nH]1`, the inhibition is -48.4%.
As for `CCCCNc1ncnc2c1[nH]c1ccc(F)cc12`, the inhibition was 42.6% (active).
As for `c1ccc(Nc2nc3ncnc(NCc4cccnc4)c3[nH]2)cc1`, the inhibition is -5.96%.
On to `COc1cc(C2Nc3ccc(C(=O)c4ccccc4)cc3NC3=C2C(=O)CCC3)cc(OC)c1OC` (stereo unspecified), for which the inhibition was 59.8% (active).
For `Cc1ccccc1-n1c(SCC(=O)NNC(=O)c2ccco2)nnc1-c1cccnc1`, the inhibition was -12%.
As to `CCOc1ccc(-c2cc(C(=O)N/N=C/c3c[nH]c4ccccc34)[nH]n2)cc1`, the inhibition was 55.9% (active).
With `COCCNC(=O)/C(=C/c1cccc([N+](=O)[O-])c1)c1ccccc1`, the inhibition is -2.61%.
`CC(C)(C)c1ccc(CSc2nc3ccc(NC(=O)c4ccccc4)cc3s2)cc1`: the inhibition is 2.44%.
Then `c1ccc(-c2cc(NCCCn3ccnc3)nc(-c3ccccn3)n2)nc1`, with 54.3% (active); and `O=C(N/N=C/c1cc(Br)ccc1O)c1ccc(=O)[nH]n1`, with 14.8%; and `OC1CCN(c2ccc(Nc3nccc(-c4cc(N5CCOCC5)cc(C(F)(F)F)c4)n3)cc2)CC1`, with 31.8%.
For the compound `COc1ccc(-c2cc(C(F)(F)F)n3nc(C(=O)NCc4ccccc4Cl)cc3n2)cc1`, the inhibition is -8.37%.
The figure for `CCOc1cc(C2CC(=O)NC(SCC(=O)OCc3ccccc3)=C2C#N)ccc1O` (stereo unspecified) is -6.79%.
For the compound `N#Cc1ccccc1N=c1oc2ccccc2cc1-c1nc2ccccc2[nH]1`, the inhibition is -44.7%.
Turning to `COC(=O)NNc1ncnc(N)c1[N+](=O)[O-]`, the inhibition is 2.66%.
The figure for `c1ccc(-c2noc(-c3cccs3)n2)nc1` is 33.7% (active).
For `COc1ccc(C2CC(C(F)(F)F)n3ncc(C(=O)N4CCN(c5cccc(Cl)c5)CC4)c3N2)cc1OC` (stereo unspecified), the inhibition is -6.74%.
For the compound `Cc1cc(C(=O)COC(=O)c2ccc([N+](=O)[O-])o2)c(C)n1Cc1cccs1`, the inhibition was 0.16%.
Then `Cc1c(Cl)cccc1N1C(=O)C2C3CCC(C3)C2C1=O` (stereo unspecified), with 3.02%; and `O=C1NC(=Nc2ccc(F)cc2)S/C1=C\c1ccc(O)c(O)c1`, with 51.2% (active); and `Cc1ccc(NC(=O)CCn2cccc2)c(C)c1`, with -10.1%.
As for `C=CCn1c(C)cc(C(=O)CC#N)c1C`, the inhibition was -18.5%.
Consider `COCCNC(=O)Cn1cnc2c(nnn2-c2ccc(Cl)cc2)c1=O`, for which the inhibition is 2.42%.
As for `NC1=NC(=O)/C(=C\c2ccc3c(c2)OCO3)S1`, the inhibition was 46.8% (active).
`O=C1CCCC2=C1C(c1c(F)cccc1Cl)Nc1ccc(C(=O)c3ccccc3)cc1N2` (stereo unspecified): the inhibition is -16.1%.
Regarding `c1ccc(Cn2nnc3c(N4CCCCC4)ncnc32)cc1`, the inhibition is -2.04%.
With `O=C(c1cc(Cl)ccc1[N+](=O)[O-])N1CCCc2ccccc21`, the inhibition was 10.8%.
With `Cc1nc(-c2cncc(-c3ccc(F)cc3)c2)cc(=O)[nH]1`, the inhibition is 5.59%.
Consider `C=CCSc1nnc2c3ccccc3n(CCc3ccccc3)c2n1`, for which the inhibition is 41.4% (active).
As to `OC[C@@H]1CCCN1c1ccnc2c(-c3cccc4ccccc34)cnn12`, the inhibition was -40.1%.
The figure for `Cn1cc(-c2cc(Nc3ccc(-n4cnc(N5CCC(O)CC5)n4)cc3)ncc2Cl)cn1` is 0.35%; for `Cc1ccc(C(c2cc(Cl)c3cccnc3c2O)N2CCN(c3ccccn3)CC2)cc1` (stereo unspecified) it is 38% (active).
As to `O=C(NC1CCCCC1)c1ccc(Cn2c(=S)[nH]c3cc4c(cc3c2=O)OCO4)cc1`, the inhibition is -6.89%.
Turning to `CC(C)[C@@H](CO)Nc1ccc2ncc(-c3ccc(O)cc3)n2n1`, the inhibition is -7.09%.
As for `Cc1ccccc1-n1c(C)cc(/C=C2\NC(=O)NC2=O)c1C`, the inhibition is 57.4% (active).
Then `O=C(COC(=O)CCN1C(=O)C2CC=CCC2C1=O)Nc1ncc(Cl)cc1Cl` (stereo unspecified), with 5.49%.
Turning to `COCCCNC(=O)/C(C#N)=C/c1ccc(-c2cccc(Cl)c2Cl)o1`, the inhibition is 1.01%.
`Cc1cc(C)nc(NS(=O)(=O)c2ccc(NC(=O)/C=C/c3ccc(F)cc3)cc2)n1`: the inhibition is -8.5%.
As to `CCOC(=O)c1c(C)[nH]c(C(=O)OCC(=O)Nc2ccccc2C(C)(C)C)c1C`, the inhibition is 7.06%.
